High-throughput results (PubChem)
Shown are actives, neighbours in structure and some others; about 12% of the full set was active somewhere.
JMJD2A Tudor inh = JMJD2A Tudor domain (human) inhibition | Potency, µM (doses to about 114 µM), without a hit: at the top dose activity change, negative = inhibition, hits mostly inhibitors | AlphaScreen JMJD2A-Tudor / H3K4me3 peptide binding | 390,000 compounds, 4.4% hits; note: % is set by controls: 0 for no effect and ±100 for the full control effect; nearly all actives have a fitted effect of over 50% in size
BAZ2B block = inhibitors of human BAZ2B bromodomain; Q9UIF8; AlphaScreen BAZ2B-H3K14Ac peptide displacement; Potency, µM (doses to about 114 µM), for inactives: top-dose activity change, negative = inhibition, most hits filed as inhibitors; 360,000 compounds, 4.4% hits; note: % is set by controls: 0 for no effect and ±100 for the full control effect; nearly all actives have a fitted effect of over 60% in size
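BAZ2B (50 nM) with biotin-H3(5-23)K14Ac peptide (50 nM) in PBS pH 7.4, 0.01% Tween-20, preformed 30 min, then compound 30 min at room temperature; top concentration 110uM. AlphaScreen streptavidin donor/nickel chelate acceptor beads (10 ug/mL final), 20 min dark, signal read.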
Sfp inh = inhibitors of Bacillus subtilis Sfp phosphopantetheinyl transferase. Q9F4F7. Biochemical Sfp PPTase activity, qHTS. Potency, µM, for the others: largest response in the series, negative = inhibition, actives largely listed as inhibitors. 310,000 compounds, 3.5% hits. AID 1490;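 note: the enzyme is Sfp with the accession as filed and its product quenches rhodamine fluorescence; 0% = enzyme reaction without inhibitor and -100% = no enzyme wells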
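Buffer: 50 mM Hepes-Na pH 7.6, 10 mM MgCl2, 0.01% Nonidet P-40, 0.01% BSA. Enzyme 15 nM, pre-exposed to compound 15 min; substrates then added and fluorescence change tracked over 30 min.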
G9a inh = blocks human histone lysine methyltransferase G9a; G9a H3K9 monomethylation, AlphaScreen, 2 h; Potency, µM (series often up to 102 µM), for inactives: top-dose activity, negative = inhibition, most hits filed as inhibitors; 350,000 compounds, 8.8% hits; AID 504332; note: % is set by controls: 0 for no effect and ±100 for the full control effect; nearly all actives have a fitted effect of over 75% in size
Target sequence (Q96KQ7 913-1193 limits assumed): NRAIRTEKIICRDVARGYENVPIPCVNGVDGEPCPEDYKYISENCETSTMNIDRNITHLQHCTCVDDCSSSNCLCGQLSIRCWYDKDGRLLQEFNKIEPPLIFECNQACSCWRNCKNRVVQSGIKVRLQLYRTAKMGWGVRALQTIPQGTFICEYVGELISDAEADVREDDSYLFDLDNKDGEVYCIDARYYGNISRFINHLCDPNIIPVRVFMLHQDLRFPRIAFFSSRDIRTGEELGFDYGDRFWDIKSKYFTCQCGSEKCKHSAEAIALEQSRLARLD
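Methyltransferase reactions run at room temperature for 2 h (20 nM enzyme, 500 nM biotin-H3K9 peptide, 20 uM SAM) after a 15 min compound preincubation; product detected by AlphaScreen beads and anti-H3K9me1 antibody.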
L3MBTL1 block = blocks human L3MBTL1. Q9Y468. AlphaScreen L3MBTL1–H3K9me1 peptide binding. Potency, µM (titrated, usually from 57.1 µM), for the others: at the top dose activity, negative = inhibition, actives largely listed as inhibitors. 230,000 compounds, 0.66% hits. AID 485360; note: % is set by controls: 0 for no effect and ±100 for the full control effect; nearly all actives have a fitted effect of over 60% in size
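AlphaScreen proximity signal between nickel-chelate acceptor and streptavidin donor beads (final 10 ug/mL) reports binding of 50 nM L3MBTL1 to 75 nM biotin-H3 K9me1 peptide; complex incubated with compounds 30 min at room temperature; cefsulodin titration as control.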
HP1b chromo inh = blocks HP1-beta chromodomain binding to methylated histone tails. AlphaScreen HP1-beta / biotin-H3K9me3 peptide binding. Potency, µM (highest dose often 114 µM), for inactives: top-dose activity change, negative = inhibition, most hits filed as inhibitors. 390,000 compounds, 0.56% hits. AID 540317; note: nearly all actives have a fitted effect of over 70% in size
Target sequence (P83916 whole entry, looked up): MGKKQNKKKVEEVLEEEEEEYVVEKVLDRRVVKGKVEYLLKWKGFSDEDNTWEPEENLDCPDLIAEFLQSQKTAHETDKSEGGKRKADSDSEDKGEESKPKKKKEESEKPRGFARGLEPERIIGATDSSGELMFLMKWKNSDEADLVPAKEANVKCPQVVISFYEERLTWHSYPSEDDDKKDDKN
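Compound inhibition of the preformed complex between 50 nM HP1-beta and 50 nM biotinylated H3K9me3 peptide was read by AlphaScreen. Buffer was PBS pH 7.4 with 0.01% Tween-20. Incubations ran 30 min at room temperature, with 10 ug/mL donor/acceptor beads.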
Starred values were filed as active, the others as inactive; ? = inconclusive; nt = no result given; [ ] = another dose, or the depositor's remark. Calls come from the whole dose curve; as a rule, active = well fitted curve in the direction sought with a large enough effect; inconclusive = small, poorly fitted or top-dose-only effect, or another doubt; inactive = no such curve, though single readings can be large; an effect the other way counts as inactive or inconclusive. Potency is the fitted concentration of half-maximal effect.

SMILES	JMJD2A Tudor inh	BAZ2B block	Sfp inh	G9a inh	L3MBTL1 block	HP1b chromo inh
CC(C)(C)NC(=O)C(c1ccncc1)N(CC1CCCO1)C(=O)Cn1nnc(-c2ccc(F)cc2)n1 (stereo unspecified)	-12%	-14%	20%	-2%	-6%	13%
CCOC(=O)C(C)/C(C)=N/NC(N)=S (stereo unspecified)	-12%[57.1 µM]	1%	40µM*	?	1%	38%
COc1ccc(C2=Nn3c(nnc3-c3cccc(OC)c3OC)SC2)cc1	-24%	nt	3%	nt	nt	nt
CCOc1ccc(S(=O)(=O)Nc2ccccc2C(=O)NCc2ccco2)cc1	-31%	?	?	50µM*	16%	9%
CCNc1ncc2nc(-c3cccs3)c(=O)n(CCC#N)c2n1	nt	nt	-5%	-14%[0.501 µM]	nt	nt
CCOC(=O)c1cc(CC)sc1N1C(=O)CC(Sc2ccccc2C(=O)O)C1=O (stereo unspecified)	-26%	63µM*	3.5µM*	1.8µM*	-24%	24%
COc1ccc(C)cc1NC(=O)C(CCSC)NS(=O)(=O)c1ccc2c(c1)oc(=O)n2C (stereo unspecified)	-20%	2%	nt	8%[59 µM]	nt	10%
CCn1c(C)[n+](CC)c2ccc(S(=O)(=O)N(C)C)cc21	0%	?	10%	45µM*	1%	24%
Cc1nnc(NC(=O)c2ccc(S(=O)(=O)N(C)Cc3ccccc3)cc2)o1	?	79µM*	29%	-1%	12%	43%
CC(C)C[C@@H](CN)NC(=O)c1nc[nH]c1C(=O)N[C@@H](Cc1c[nH]c2ccccc12)C(=O)CNC[C@H](C)NC(=O)c1nc[nH]c1C(=O)N[C@@H](CC(=O)O)C(=O)O	56µM*	nt	nt	nt	nt	21%
Cc1cc(=O)[nH]c(N/N=C/c2c(O)n(-c3ccccc3)c(=O)c3ccccc23)n1	?	40µM*	-1%	?	-7%	0%
CC1=C(C(=O)OC(C)C)C(c2cccs2)N2C(=O)CCSC2=N1 (stereo unspecified)	-23%	-19%	8%	1%[59 µM]	-4%	4%
CCN(CC)CCNC(=O)c1nn(C)c2c1CS(=O)(=O)c1ccccc1-2	-18%	-2%	nt	?	nt	-16%
COCCn1nnnc1C(c1ccc(OC)cc1OC)N1CCN(c2ccccc2)CC1 (stereo unspecified)	?	?	-12%	?	nt	3%
O=C(c1cc(C2CC2)on1)N1CCCC(N2CCN(c3cccc(C(F)(F)F)c3)CC2)C1 (stereo unspecified)	-26%	-35%	6%	79µM*	nt	8%[57 µM]
Cc1[nH]n(-c2ccccc2)c(=O)c1N=Nc1ccccc1C(=O)O	?	?	-15%	?	-9%	-7%
CC1(C)Cc2c(c(N3CCOCC3)nc3sc(C(=O)N4CCCCC4)c(N)c23)CO1	?	-36%	16µM*	4.5µM*	-2%	27%
CNc1ccccc1C(C)(C)c1cc(C)[nH]n1	?	-18%	21%	1%	11%	12%
COc1ccccc1CCNC(=O)C(=O)NCC(c1ccc2c(c1)OCO2)N1CCOCC1 (stereo unspecified)	-14%	-30%	nt	-13%[59 µM]	nt	5%[57 µM]
Cc1ccc(NC(=O)COc2ccc(-c3nn(C)c(=O)c4ccccc34)cc2)c(C)c1	-2%	-2%	nt	7%[59 µM]	nt	32%
CCN(CC(=O)Nc1ccc(N2CCOCC2)cc1)C(=O)c1ccc(C#N)cc1	-14%	-9%	-8%	45µM*	16%	6%
CCS(=O)(=O)N1CC(=O)N(c2ccc(Cl)cc2)C(C)(C(=O)NC2CCCCC2)C1 (stereo unspecified)	5%	2%	nt	2%[59 µM]	nt	44%
CCOC(=O)c1cnc(SC2CC(=O)N(c3ccccc3)C2=O)nc1N (stereo unspecified)	3%	5%	6%	?	-4%	46%
Cc1sc(NC(=O)Nc2ccccc2)c(C(N)=O)c1C	-25%	-29%	20µM*	8.9µM*	-4%	?
COc1ccccc1C(=O)NC(=S)/C=C1/N(C)c2ccccc2C1(C)C	16µM*	11µM*	?	10µM*	13µM*	-85%
SMILES	JMJD2A Tudor inh	BAZ2B block	Sfp inh	G9a inh	L3MBTL1 block	HP1b chromo inh
CCn1c(=O)cc(OCC(=O)O)c2ccccc21	-10%	2%	-3%	-2%	11%	67%
CCc1ccc(NC(=O)CCCc2nc(-c3ccco3)no2)cc1	-11%	-3%	nt	-2%[59 µM]	nt	28%
CCCn1c(N)c(N(CCOC)C(=O)c2ccc(C#N)cc2)c(=O)[nH]c1=O	5%	-9%	9%	71µM*	nt	27%
Cc1ccccc1Nc1oc(-c2ccccc2)nc1CCc1ccccc1	nt	nt	-18%	nt	nt	nt
NNC(=S)NCc1ccco1	89µM*	-35%	40µM*	4%	-6%	1%
O=C(CC1(O)C(=O)Nc2ccccc21)c1ccc2c(c1)OCO2 (stereo unspecified)	-13%	5%	21%	-43%	nt	3%
S=c1[nH]nc(-c2ccc(Br)cc2)n1-c1ccc(Br)cc1	-31%	-12%	22%	8.9µM*	-11%	20%
CC1=Nn2c(nnc2-c2cc(-c3ccccc3)n[nH]2)SC1	0%	11%	-1%	14µM*	-4%	43%
Cc1cc(C(=O)NP(=O)(N2CC(C)OC(C)C2)N2CC(C)OC(C)C2)c(C)n1C1CC1 (stereo unspecified)	-15%	?	24%	45µM*	-17%	-3%
Cc1ccccc1CNC(=O)c1cc2cc(S(=O)(=O)N3CCCCC3)ccc2n1C	-27%	1%	nt	7%[59 µM]	nt	14%[57 µM]
COc1ccc(OCC(O)CN2CCCC2)cc1 (stereo unspecified)	79µM*	?	-17%	nt	-11%	-22%
COC(=O)CCC(NC(=O)OCc1ccccc1)C(=O)NC(CC(C)C)C(=O)OC (stereo unspecified)	-21%	4%	23%	-12%	2%	13%
C=CCOc1ccc2c(=O)n(C)c3ccccc3c2c1	1%	nt	-2%	nt	nt	45%
Cc1ccc(SCC(=O)Nc2oc(C)c3c(C)n[nH]c(=O)c23)cc1C	-20%	1%	nt	1%[12.7 µM]	-5%	40%
O=C(Nc1nncs1)c1cc(-c2ccco2)nc2ccccc12	?	nt	nt	nt	?	3%
CCOc1ccc(C(=O)Nc2cc(C)ccn2)cc1	13µM*	1%	4%	?	nt	-3%
Cc1noc(C)c1-c1ccc2ncnc(NCc3ccc(Br)cc3)c2c1	-28%	nt	4%	nt	nt	nt
Cn1c(CCNC(=O)c2ccco2)nc2cc(NC(=O)COc3ccc(Cl)cc3)ccc21	-14%	-1%	nt	?	nt	39%
Nc1ccc(N2CCN(c3ccc(F)cc3)CC2)cc1	?	35µM*	-3%	nt	-14%	?
O=C(Nc1nnc(S(=O)(=O)N2CCc3ccccc32)s1)c1cccc(Cl)c1	-20%	?	nt	-40%[59 µM]	nt	6%
Cc1cccc(NC(=O)CN2CCSc3ccccc32)c1	-24%	?	1%	45µM*	-17%	31%
CC(C)COc1ccc(-c2nn(-c3ccccc3)cc2/C=C2/SC(=S)N(CC(=O)O)C2=O)cc1	45µM*	45µM*	-21%	50µM*	-20%	40µM*
